Source: PubChem (National Center for Advancing Translational Sciences (NCATS))
ELG1 DNA repair: qHTS screen for small molecules that inhibit ELG1-dependent DNA repair in human embryonic kidney (HEK293T) cells expressing luciferase-tagged ELG1; HEK293T ELG1-luciferase reporter, luminescence, 16 h; DNA damage induced by 5-fluorouridine; Potency, µM (top dose mostly 46.1 µM), without a hit: top-dose activity change, negative = inhibition, usual class: inhibitors; actives 2.3% (n = 330,000); note: potency is the fitted concentration of half-maximal effect; nearly all actives have a fitted effect of over 55% in size
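In this reporter screen, reduction of luminescence relative to DMSO vehicle indicated activity. Compounds and 5-fluorouridine were added together to 2,000 cells per well, incubated for 16 hr at 37 °C, then developed with ONE-Glo.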
TDP1 cell noCPT: qHTS for Inhibitors of human tyrosyl-DNA phosphodiesterase 1 (TDP1): qHTS in cells in absence of CPT; DT40 Tdp1-/- hTDP1 cells, no CPT, ATP luminescence, 48 h; Potency, µM (series often up to 46.2 µM), for inactives: at the highest dose activity change, negative = growth inhibition, actives largely listed as inhibitors; actives 15% (n = 420,000); note: potency is the fitted concentration of half-maximal effect; nearly all actives have a fitted effect of over 55% in size
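No-CPT arm: Tdp1-/-;hTDP1 DT40 cells (400/well) plus compounds, incubated ≥48 hr at 37 °C. Readout CellTiter-Glo luminescence.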
DT40 TDP1 CPT: qHTS for Inhibitors of human tyrosyl-DNA phosphodiesterase 1 (TDP1): qHTS in cells in presence of CPT; chicken DT40 Tdp1-/-;hTDP1 cells + 20 nM CPT, ATP luminescence, 48 h; Potency, µM (series often up to 46.2 µM), for inactives: at the highest dose activity change, negative = growth inhibition, usual class: inhibitors; actives 12% (n = 420,000); AID 686979, 2013; note: potency is the fitted concentration of half-maximal effect; nearly all actives have a fitted effect of over 55% in size
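Chicken DT40 Tdp1-/- cells complemented with human TDP1, 400 cells/well, exposed to compounds plus 20 nM camptothecin for at least 48 h at 37 C; viability read as ATP content by CellTiter-Glo luminescence.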
RORgamma inh: qHTS for inhibitors of ROR gamma transcriptional activity | Nuclear receptor ROR-gamma (Mus musculus), P51450 | Drosophila S2 Gal4-RORgamma UAS-luciferase reporter, 20 h | Potency, µM (top dose mostly 53.6 µM), inactives show top-dose activity change, negative = inhibition, actives largely listed as inhibitors | actives 5.4% (n = 310,000) | AID 2551, 2010; note: potency is the fitted concentration of half-maximal effect; nearly all actives have a fitted effect of over 60% in size
Target sequence (P51450 whole entry, looked up, the tested form may be a part): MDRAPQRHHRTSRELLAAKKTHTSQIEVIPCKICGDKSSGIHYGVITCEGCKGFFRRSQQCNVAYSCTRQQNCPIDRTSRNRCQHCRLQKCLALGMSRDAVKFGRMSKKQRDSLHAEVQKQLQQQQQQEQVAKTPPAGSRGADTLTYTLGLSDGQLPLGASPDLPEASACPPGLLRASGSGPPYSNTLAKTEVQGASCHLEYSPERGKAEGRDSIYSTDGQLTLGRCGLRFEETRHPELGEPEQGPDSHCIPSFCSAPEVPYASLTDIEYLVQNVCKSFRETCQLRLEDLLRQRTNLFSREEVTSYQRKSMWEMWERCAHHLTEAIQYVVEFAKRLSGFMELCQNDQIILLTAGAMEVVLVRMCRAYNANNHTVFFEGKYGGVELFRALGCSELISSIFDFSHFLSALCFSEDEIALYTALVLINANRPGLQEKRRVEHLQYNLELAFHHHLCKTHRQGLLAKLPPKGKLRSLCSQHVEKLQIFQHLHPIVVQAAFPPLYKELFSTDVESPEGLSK
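Drosophila Schneider cells stably carrying a metallothionein-driven Gal4 DBD–ROR gamma fusion and a UAS-Photinus luciferase reporter were exposed to compound for 1 hr, then induced with copper sulfate (700 uM final) for 20 hr at ambient temperature before luminescence reading.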
VP16 counter: VP16 counterscreen qHTS for inhibitors of ROR gamma transcriptional activity; Drosophila S2 Gal4-VP16 UAS-luciferase, luminescence, 20 h; Potency, µM (series often up to 53.6 µM), for the others: at the highest dose activity, negative = inhibition, hits mostly inhibitors; actives 3.5% (n = 310,000); AID 2546, 2010;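 note: Gal4-VP16 expression switched on by copper sulfate through the metallothionein promoter; potency is the fitted concentration of half-maximal effect; nearly all actives have a fitted effect of over 50% in size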
IL1B secr inh: qHTS for Inhibitors of Inflammasome Signaling: IL-1-beta AlphaLISA Primary Screen | THP-1 LPS/ATP IL-1B secretion, AlphaLISA, 16 h; hits give low values | activity change, % at 57.5 µM | actives 4.7% (n = 360,000) | AID 743279, 2014; in the data active = activity change below about -50%; inconclusive = mostly about -30% to -49%
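THP-1 cells pretreated 1 hr with compounds (up to 57.5 uM final), then stimulated with LPS (250 ng/mL final) plus ATP (1.25 mM final); secreted IL-1B measured by AlphaLISA after 16 hr, decreased signal indicating inhibition.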
Numbers without * were called inactive; ? = inconclusive; . = not tested or not shown; [ ] = remark or other dose. A selection: hits, their analogues and other compounds. The true share with any hit is near 21%. Unless noted, calls come from the whole dose curve; as a rule, active = well fitted curve in the direction sought with a large enough effect; inconclusive = small, poorly fitted or top-dose-only effect, or another doubt; inactive = no such curve, though single readings can be large; an effect the other way counts as inactive or inconclusive. % is set by controls: 0 for no effect and ±100 for the full control effect.

SMILES	ELG1 DNA repair	TDP1 cell noCPT	DT40 TDP1 CPT	RORgamma inh	VP16 counter	IL1B secr inh
CCc1ccc2c(CN3CCN(S(=O)(=O)c4ccc5c(c4)OCCO5)CC3)cc(=O)oc2c1	?	?	-20.4%	28.6%	-1.3%	-2.5
CNc1oc(/C=C/c2cccc(OC)c2)nc1C#N	?	?	-23.8%	36.1%	-5.9%	?
CCC(=O)N1c2ccccc2C(N(C(=O)CC)c2ccccc2)CC1C (stereo not drawn)	?	9.2µM*	?	-43.0%	4.9%	110.0
O=C(Cc1ccc(Cl)cc1)Nc1ccccn1	-1.5%	3.4%	15.9%	6.3%	8.1%	-2.5
COc1cc(OC)cc(C(=O)NC(=S)NCCc2ccccc2)c1	6.4%	?	-29.7%	0.708µM*	0.631µM*	-6.3
CCCn1c2ccccc2c2cnn(CC(=O)NCCCN(Cc3ccccc3)C(C)C)c(=O)c21	.	20.6µM*	?	.	.	.
COc1cccc(NC(=O)C2(C)CCN2Cc2ccc(SC)cc2)c1 (stereo not drawn)	.	?	?	.	.	16.8
CCCCCCN1C[C@@H](n2cc(COC(=O)c3ccccc3)nn2)[C@H](O)C[C@@H]1c1ccc(Cl)cc1	.	20.6µM*	13µM*	.	.	-16.5
CC(C)C(=O)NC(=S)Nc1ccc(S(=O)(=O)N2CCCC2)cc1	-7.1%	16.4µM*	?	?	?	-1.3
CCC(=O)C1=C(c2ccc(C)cc2)N(C(=O)CC)n2c(nnc2C2CCCCC2)S1	.	25.9µM*	?	.	.	.
CC1CCN(S(=O)(=O)c2ccc3c(c2)N(CC(=O)N(C)Cc2ccco2)C(=O)CO3)CC1	-0.6%	?	?	7.4%	-7.7%	-15.1
Cc1cc(Nc2cccc(Br)c2)c2ccccc2n1	.	10.3µM*	5.8µM*	.	.	-90.8*
COc1ccc(CC2(CO)CCN(S(=O)(=O)c3cccc4cccnc34)CC2)cc1	-2.2%	1.1%	-6.2%	31.0%	-6.1%	-1.8
CC1=CC(C)(C)N(C(=O)CN2C(=O)c3ccccc3C2=O)c2ccc(C)cc21	?	-25.8%	?	?	20µM*	0.0
CC[C@@H](C)C(NC(=O)OC(C)(C)C)c1cn([C@@H](Cc2cc3ccccc3[nH]2)C(=O)N2CCN(C(=O)OC(C)(C)C)CC2)nn1 (stereo partly drawn)	?	23.1µM*	23.1µM*	31.1%	-3.6%	?
CCOC(=O)C1CCN(S(=O)(=O)c2ccc3c4c2CC(=O)N4CC(C)S3)CC1 (stereo not drawn)	-26.1%	?	20.6µM*	-3.2%	7.9%	21.8
COc1ccc(C(=O)c2cn[nH]c2-c2ccc(C)cc2O)cc1	-15.6%	?	-3.0%	8.2%	5.6%	-18.8
O=C(c1ccc(CNS(=O)(=O)c2ccc(Br)cc2)cc1)N1CCCCCC1	?	?	23.1µM*	?	-12.4%	-4.4
CCCCN(CC)CCNC(=O)CN1C(=O)COc2ccc(S(=O)(=O)N3CCOCC3)cc21	.	9.8%	8.9%	.	.	.
O=C(c1ccc(Br)o1)N1CCN(c2ccc(F)cc2)CC1	-12.0%	-5.4%	-8.5%	-21.4%	3.7%	?
O=C(CCSCCc1ccccn1)Nc1ccccc1C(F)(F)F	.	-26.4%	-2.2%	.	.	.
Cc1cc(C)cc(NC(=O)c2snc3c(=O)[nH]cnc23)c1	0.8%	.	.	2.1%	1.8%	.
OCC1OC(C#Cc2ccccc2)C=CC1OCc1ccccc1 (stereo not drawn)	.	.	.	31.7%[10 µM]	-3.2%[10 µM]	.
Clc1ccccc1Nc1nc(NCc2ccccc2)nc2ccsc12	.	9.2µM*	9.2µM*	.	.	-28.1
COc1ccc(CCNC(=O)Cc2c(C)c3cc(OC)c(OC)cc3oc2=O)cc1	.	-23.3%	-6.4%	.	.	.
SMILES	ELG1 DNA repair	TDP1 cell noCPT	DT40 TDP1 CPT	RORgamma inh	VP16 counter	IL1B secr inh
CC(C)NC(=O)c1ccc(COc2cc(Cl)ccc2Cl)o1	?	20.6µM*	-29.6%	1.3%	3.3%	-61.8*
Cc1ccc(/C=C/c2onc(C)c2S(=O)(=O)N2CCC(C(=O)Nc3ccccc3C(F)(F)F)CC2)cc1	.	-2.5%	-9.9%	.	.	.
Cc1ccc(Cc2c(C3CCCCC3)nc3ccc(Br)cn23)cc1	.	20.6µM*	?	.	.	8.0
Cc1ccccc1C(=O)N1CCN(c2ccc(NC(=O)c3ccc([N+](=O)[O-])o3)cc2)CC1	?	2.31µM*	5.17µM*	-28.1%	?	-94.6*
COc1cc(O)c(C(=O)/C=C/c2ccccc2)c(OC)c1	?	18.4µM*	14.6µM*	?	?	-105.6*
COC(=O)c1ccc2nc(C3CCCCC3)c(Cc3ccc(C)cc3)n2c1	.	23.1µM*	25.9µM*	.	.	6.3
Cc1cc(C(=O)COc2ccc(C#N)cc2)c(C)n1CC1CCCO1 (stereo not drawn)	?	13µM*	29.1µM*	.	.	-5.7
COc1cc(C(c2sc3nc(C)nn3c2O)N2CCC3(CC2)OCCO3)cc(OC)c1OC (stereo not drawn)	-15.6%	16.4µM*	16.4µM*	16.3%	-3.1%	5.7
CC(=O)c1c(C)oc2c(Cl)cc(NS(=O)(=O)c3cc(C)c(C)cc3C)cc12	.	?	-22.0%	.	.	.
CC(C)(C)c1ccc(-c2noc(CCC(=O)NCC3CCCO3)n2)cc1 (stereo not drawn)	?	?	20.6µM*	1µM*	10µM*	0.4
O=[N+]([O-])c1nn(-c2ccc3c(c2)OCCO3)n(O)c1=NCCC1=CCCCC1	?	-26.7%	-25.9%	-20.6%	?	-2.7
CCCN(CCC)C(=O)Cn1c(=O)n(-c2cccc(OC)c2)c(=O)c2c(C)c(C(=O)N(C)C)sc21	.	-3.3%	-8.1%	.	.	.
CCOc1ccccc1C1C(C#N)=C(N)Oc2cc(N)ccc21 (stereo not drawn)	?	-1.3%	1.2%	-12.7%	1.4%	-1.0
CC1=CC(=O)C(C(C)=Nc2cccc(Cl)c2)C(=O)O1 (stereo not drawn)	.	-7.6%	9.4%	.	.	8.6
COc1ccc2oc(=O)cc(CN(C)Cc3ccccc3)c2c1	-4.3%	?	?	11.7%	?	-10.3
CC(=O)Nc1ccc(NC(=O)COC(=O)c2ccc([N+](=O)[O-])o2)cc1	28.6%	?	-24.4%	.	.	37.9
